Screening data deposited in PubChem BioAssay by The Scripps Research Institute Molecular Screening Center.
A selection: hits, their analogues and other compounds. The true share with any hit is near 3.5%.
GPR151 activ: activators of human GPR151, primary screen, cell-based, PathHunter beta-arrestin, luminescence | activation, % at 11.2 µM | AID 1508602, 2020 | PathHunter beta-arrestin GPR151 cells | 650,000 compounds, 1% hits; in the data active = activation above about 4.9%;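 also: 0% = median of compound wells and 100% = cells with positive control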
Target sequence (Q8TDV0 whole entry, looked up): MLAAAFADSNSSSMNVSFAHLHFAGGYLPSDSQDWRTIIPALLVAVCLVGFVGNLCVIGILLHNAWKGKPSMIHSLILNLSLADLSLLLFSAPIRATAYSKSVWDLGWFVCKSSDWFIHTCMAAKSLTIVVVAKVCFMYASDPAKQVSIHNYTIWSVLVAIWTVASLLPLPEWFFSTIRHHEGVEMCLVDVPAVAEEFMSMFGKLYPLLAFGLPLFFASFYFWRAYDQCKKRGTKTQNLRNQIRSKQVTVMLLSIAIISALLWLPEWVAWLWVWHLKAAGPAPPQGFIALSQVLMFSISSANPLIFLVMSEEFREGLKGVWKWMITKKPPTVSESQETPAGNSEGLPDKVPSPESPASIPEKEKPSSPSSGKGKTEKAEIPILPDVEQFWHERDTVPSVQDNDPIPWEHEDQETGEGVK
MITF primary: MITF inhibitors, primary screen, biochemical, AlphaScreen, human | Microphthalmia-associated transcription factor (Homo sapiens), O75030 | AlphaScreen MITF homodimerization, bead proximity signal | inhibition, % at 2.6 µM | 650,000 compounds, 0.91% hits | AID 1259374, 2018; in the data active = inhibition above about 50%;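 also: 0% = vehicle wells with protein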
FBW7 act: FBW7 E3 ligase activators, primary screen, biochemical, AlphaScreen, human; F-box/WD repeat-containing protein 7 (Homo sapiens), Q969H0; AlphaScreen FBW7–phospho-cyclin E peptide binding, activator screen; normalized activity (activation), % at 26.1 µM; 650,000 compounds, 0.13% hits; in the data active = normalized activity above about 1.9%;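 also: purified mutant Fbw7 with reduced substrate affinity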
TEAD-YAP inh: TEAD-YAP interaction inhibition, primary screen, TEAD-YAP interaction inhibitor project, luminescence, HEK-TIYL cells | TEAD-Gal4/YAP UAS-luciferase luminescence | inhibition, % at 9.12 µM | 640,000 compounds, 1.4% hits | AID 1259422, 2018; in the data active = inhibition above about 32%;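 also: 0% = median of test compound wells and 100% = reference inhibitor wells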
GPR151 confirm: GPR151 activators, triplicate retest, confirmation, cell-based, PathHunter beta-arrestin, luminescence | shares compounds with GPR151 activ | activation, % at 11.2 µM | GPR151 PathHunter beta-arrestin cells, 90 min; % of EA-reagent control over plate median | AID 1508609, 2020 | 6,700 tested, under 10 active;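 active = mean percent activation across replicates above the confirmation screen cutoff of 4.91%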
GPR119 ag: GPR119 activators in beta-arrestin cells, counter-screen for GPR151 activator project, cell-based, PathHunter beta-arrestin, luminescence, triplicate. shares compounds with GPR151 activ. 90 min; 0 = compound-well median, 100 = enzyme-acceptor control. activation, % at 11.2 µM. 6,700 compounds, 0.3% hits. AID 1508611, 2020;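 active = mean percent activation in the counterscreen above 29.09%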;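 also: counterscreen on off-target GPR119 to flag nonselective hits from the GPR151 activator screen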
Starred values were filed as active, the others as inactive; x = no result shown.

SMILES | GPR151 activ | MITF primary | FBW7 act | TEAD-YAP inh | GPR151 confirm | GPR119 ag
COc1ccccc1Nc1nc(-c2ccccn2)cs1 | -2 | 18 | -2 | -10 | x | x
O=C(CC1C(=O)NCCN1Cc1ccc2ccccc2c1)NC1CCOCC1 (stereo not given) | 0 | 7 | 0 | 10 | x | x
FC(F)(F)c1ccc(Cn2cnc3c(Nc4ccccc4)nc(Nc4ccccc4)nc32)cc1 | 6.2* | 7 | 0 | 5 | 0 | 4
CC1CCCCN1C(=O)Cn1c(=O)n(-c2ccc(F)cc2)c(=O)c2sccc21 (stereo not given) | 5.2* | -2 | 0 | 8 | 0 | -5
COc1ccccc1NC(=O)C1CC(=O)OC1(C)C (stereo not given) | 0 | 3 | 1 | 1 | x | x
CCOc1cnc(C(=O)NNC(=O)c2ccc(S(=O)(=O)N(C)C)cc2)o1 | 6.0* | -6 | 0 | 1 | 0 | -4
O=C(COC(=O)c1cc(F)c(F)cc1Cl)Nc1ccc2c(c1)OCO2 | 0 | -1 | 0 | 17 | x | x
O=C(Cn1nnnc1CN1CCCCCC1)N1CCCCC1c1cccnc1 (stereo not given) | 5.7* | 9 | 0 | 6 | 1 | 10
NC(=O)C1CCN(C2=NS(=O)(=O)c3ccccc32)CC1 | -2 | -1 | 0 | 7 | x | x
CCOc1ccc(CN2CCN(Cc3cnc(N(C)C)s3)CC2CCO)cc1 (stereo not given) | 5.7* | -5 | 0 | -6 | 0 | 0
CC(C)c1ccc(/C=N/Nc2nncc(=O)[nH]2)cc1 | 5.6* | 17 | -1 | -44 | 0 | -12
FC(F)(F)c1cc2[nH]c(C3COc4ccccc4O3)nc2cc1-c1ccncc1 (stereo not given) | 8.0* | -5 | 0 | -15 | 0 | -1
O/N=C/c1cn(-c2ccccc2)nc1-c1ccc(F)cc1 | 6.0* | 19 | 1 | -5 | -1 | -15
Cc1c(C(=O)c2ccc(Br)cc2)c(=O)n(C)c(=O)n1C | 5.8* | 22 | 0 | -2 | 0 | -2
COc1ccc(CNCc2ccccc2Cl)cc1OC | -1 | 28 | 0 | -8 | x | x
O=C(NCCCc1ccccc1)C1CC12CCN(Cc1cccnc1)CC2 (stereo not given) | -1 | 4 | 0 | 8 | x | x
O=C(c1ccccc1Cl)N1N=C(c2cccnc2)CC1c1ccccc1O (stereo not given) | 6.7* | 9 | 0 | 15 | -1 | 6
O=C(CN1CCCCC1)Nc1cc(C(F)(F)F)ccc1Cl | 7.0* | 1 | 0 | 4 | 0 | 2
COC(=O)c1cnn2c(C(F)(F)F)cc(-c3ccc(C)cc3)nc12 | 0 | -4 | 0 | -10 | x | x
Cc1cccc(OCC(=O)Nc2ccc(S(=O)(=O)N(C)Cc3ccccc3)cc2)c1 | 5.6* | -7 | 0 | -9 | 0 | 4
C=CCn1c(=NC(=O)C2=COCCO2)sc2cccc(OC)c21 | -1 | 6 | 0 | -10 | x | x
CC(C)n1cnc2c(NCCCN3CCCC3=O)nc(NCCCN3CCCC3=O)nc21 | 3 | 10 | 0 | -1 | x | x
O=C(c1ccc2c(c1)OCO2)N1CCN(c2ccc(Cl)cc2)CC1 | 5.5* | 17 | 0 | -6 | 3 | -2
CC(C)[C@@H](CO)Nc1ccc2ncc(-c3ccccc3)n2n1 | 1 | 4 | 1 | 28 | x | x
Cc1ccc(C(=O)NC(Nc2ccccc2C(F)(F)F)C(=O)c2ccccc2)cc1 (stereo not given) | -1 | 10 | 1 | -5 | x | x
Cc1ccc(N=c2c([N+](=O)[O-])nn(-c3ccccc3)n2O)c(Cl)c1 | 1 | -2 | 0 | 7 | x | x
O=C(CN1CCN(S(=O)(=O)c2ccc3c(c2)OCCO3)CC1)c1cccs1 | 9.7* | 0 | 0 | -3 | 0 | -1
N#CC1=C(N)N(c2c(F)cccc2F)C2=C(C(=O)CCC2)C1c1cccc(Cl)c1Cl (stereo not given) | 0 | -12 | 0 | -19 | x | x
